The source of these data is article PMC5540273 (PLoS ONE, 2017).
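Note: KINOMEscan kinase panel screen.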

The first experiment concerns RET. To be noted: concentration: 1 μM,replicates: in singlicate; n = 1.
Regarding `Cn1ccc2ncnc(Oc3ccc(NC(=O)Nc4ccnc(C(F)(F)F)c4)c(Cl)c3)c21`, the “%Inh” value is reported as 100%.

Take `Cc1ccc(CC(=O)N2CCc3cc(-c4cn(C)c5ncnc(N)c45)ccc32)cc1` [GSK2634758]: the “%Inh” value worked out at 7%.

For `CS(=O)(=O)c1cccc(CNc2nc(Nc3ccc4c(c3)[C@@H]3C[C@@H]4CNC3=O)ncc2C(F)(F)F)c1`, the “%Inh” value is reported as 100%.

Turning to `CNC(=O)c1ccccc1Nc1nc(Nc2cccc(CS(C)(=O)=O)c2)ncc1C.O=CO` [GSK1520489], the “%Inh” value amounted to 100%.

As for `Cn1ccc2ncnc(Oc3ccc(NC(=O)Nc4cccc(C(F)(F)F)c4)c(Cl)c3)c21`, the “%Inh” value was determined as 100%.

With `CN1CCN(CCNc2nc3cc(Oc4ccc(NC(=O)Nc5cc(C(F)(F)F)ccc5F)cc4)ccc3[nH]2)CC1.Cl.Cl` [GW768504], the “%Inh” value is 99.9%.

`O=C(NCC1CC1)c1ccc(-c2cc(C(=O)NC3CC3)ccc2F)cc1` [GW810445]: the “%Inh” value is recorded as 4%.

As for `N#Cc1cccc(C(=O)NC2CCN(c3ccnc(Nc4ccc(F)cc4)n3)C2)c1` (centres unmarked) [GSK1379708], the “%Inh” value stood at 18%.

In the case of `FC(F)(F)c1cc(Br)cc(Nc2nccc(-c3cnn4ncccc34)n2)c1` [GW810578], the “%Inh” value is recorded as 0%.

As to `Cc1ccn2nc(-c3ccc(F)cc3)c(-c3ccncc3)c2c1.Cl` [GW457859], the “%Inh” value came to 4%.

With `C[C@@H](Oc1cc(-n2cnc3cc(-c4cnn(C)c4)ccc32)sc1C(N)=O)c1ccccc1Cl` [GSK580432], the “%Inh” value was 90%.

As to `Cn1ccc2ncnc(Oc3ccc(NC(=O)Nc4cncc(C(F)(F)F)c4)c(Cl)c3)c21`, the “%Inh” value was 100%.

As for `CS(=O)(=O)Nc1ccc(-c2ccnc3[nH]ccc23)cc1` [GSK993273], the “%Inh” value worked out at 22%.

As for `O=C(Nc1n[nH]c2cc(-c3ccco3)ccc12)C1CC1` [SB-737447], the “%Inh” value was 0%.

Regarding `OCCn1cc(-c2cnc3nnn(Cc4ccc5ncccc5c4)c3n2)cn1`, the “%Inh” value stood at 0%.

Regarding `Cc1ccc(Nc2ccnc(Nc3ccc4c(c3)CS(=O)(=O)C4)n2)cc1O.Cl` [GW579362], the “%Inh” value is listed as 100%.

Take `Cn1ccc2ncnc(Oc3ccc(NC(=O)Nc4cccc(C(F)(F)F)c4)c(F)c3)c21`: the “%Inh” value is given as 100%.

Consider `CCOC(=O)N1CCC(n2cnc(-c3ccc(F)cc3)c2-c2ccnc(N)n2)CC1` [SB-219952], for which the “%Inh” value stood at 30%.

For `CCn1c(-c2nonc2N)nc2cncc(Br)c21` [SB-738004], the “%Inh” value came to 26%.

Consider `Cl.c1ccc(Oc2ccc(Nc3ccnc4cc(-c5ccc(CN6CCNCC6)o5)ccc34)cc2)nc1` [GW567142], for which the “%Inh” value was 20%.

Consider `COc1cccc(C2=C(Nc3cccc(Cl)c3)C(=O)NC2=O)c1` [SB-341556], for which the “%Inh” value is 37%.

As to `CS(=O)c1ccc(-c2coc3ccc(-c4n[nH]c(=O)o4)cc23)cc1` (centres unmarked), the “%Inh” value turned out to be 12%.

Consider `COC(=O)Nc1nc2cc(Oc3ccc(NC(=O)Nc4cc(C(F)(F)F)ccc4Cl)cc3)ccc2[nH]1.Cl` [GW697465], for which the “%Inh” value was found to be 100%.

In the case of `Cn1cc(-c2cccc3c(N)c(C(N)=O)nnc23)cn1`, the “%Inh” value came out at 12%.

As for `C[C@@H]1CCN(C(=O)N2CCCC2)C[C@@H]1N(C)c1ncnc2[nH]ccc12`, the “%Inh” value is recorded as 41%.

For the compound `Cc1ccc2c(-c3ccnc(Nc4ccc(C(F)(F)F)cc4)n3)cnn2n1` [GW819776], the “%Inh” value was 0%.

In the case of `C[C@@H](Oc1cc(-n2cnc3cc(-c4ccncc4)ccc32)sc1C(N)=O)c1ccccc1Cl` [GSK479719], the “%Inh” value turned out to be 36%.

As to `CCNCC(Cc1ccccc1)NC(=O)c1cc(Br)c(-c2ccnc3[nH]ccc23)s1.Cl.Cl` (centres unmarked) [GSK1383280], the “%Inh” value is recorded as 75%.

On to `Cc1nnc(-c2ccc3occ(-c4ccc(S(C)=O)cc4)c3n2)o1` (centres unmarked), for which the “%Inh” value turned out to be 0%.

With `COc1cc2nccc(Nc3ccc(Oc4ccccc4)cc3)c2cc1OC.Cl` [GI261656], the “%Inh” value worked out at 23%.

As for `COc1cccc(OC)c1C(=O)Nc1cccc(-c2nn3ccccc3c2-c2ccnc(Nc3cccc(F)c3)n2)c1` [GSK361065], the “%Inh” value was determined as 90.1%.

For the compound `COc1cc(Nc2nccc(N3CCC(NC(=O)c4cccc(C#N)c4)C3)n2)cc(OC)c1OC` (centres unmarked) [GSK1379751], the “%Inh” value was found to be 14%.

In the case of `O=C(Nc1cccc(C(F)(F)F)c1)c1cccc(Oc2ccc3nccn3n2)c1`, the “%Inh” value came to 69%.

Regarding `CC(C)c1nc(-c2cccc(NS(=O)(=O)c3ccccc3)c2)c(-c2ccnc(Nc3ccc4c(c3)CN(C)CC4)n2)s1` [GSK1649598], the “%Inh” value was found to be 95.4%.

For `CN1CCN(CCCNc2nccc(-c3c(-c4ccc(F)cc4)nn4cc(C(N)=O)ccc34)n2)CC1` [GW622475], the “%Inh” value is recorded as 38%.

Take `CC(=O)c1c(-c2ccncc2)[nH]c(-c2ccncc2)c1C` [GW493036]: the “%Inh” value worked out at 26%.

On to `COC(=O)c1cccc(NC(=O)NC2CCN(c3ccnc(NCc4ccc(F)cc4)n3)CC2)c1` [GSK1379860], for which the “%Inh” value was 9%.

Another experiment concerns RIOK1. To be noted: concentration: 1 μM,replicates: in singlicate; n = 1.
Take `Cn1ccc2ncnc(Oc3ccc(NC(=O)Nc4ccnc(C(F)(F)F)c4)c(Cl)c3)c21`: the “%Inh” value was found to be 0%.

Take `Cc1ccc(CC(=O)N2CCc3cc(-c4cn(C)c5ncnc(N)c45)ccc32)cc1` [GSK2634758]: the “%Inh” value is reported as 25%.

For `CS(=O)(=O)c1cccc(CNc2nc(Nc3ccc4c(c3)[C@@H]3C[C@@H]4CNC3=O)ncc2C(F)(F)F)c1`, the “%Inh” value is reported as 76%.

As to `CNC(=O)c1ccccc1Nc1nc(Nc2cccc(CS(C)(=O)=O)c2)ncc1C.O=CO` [GSK1520489], the “%Inh” value is listed as 97.9%.

Take `Cn1ccc2ncnc(Oc3ccc(NC(=O)Nc4cccc(C(F)(F)F)c4)c(Cl)c3)c21`: the “%Inh” value came to 6%.

Take `CN1CCN(CCNc2nc3cc(Oc4ccc(NC(=O)Nc5cc(C(F)(F)F)ccc5F)cc4)ccc3[nH]2)CC1.Cl.Cl` [GW768504]: the “%Inh” value is on record as 0%.

As for `O=C(NCC1CC1)c1ccc(-c2cc(C(=O)NC3CC3)ccc2F)cc1` [GW810445], the “%Inh” value was determined as 1%.

Regarding `N#Cc1cccc(C(=O)NC2CCN(c3ccnc(Nc4ccc(F)cc4)n3)C2)c1` (centres unmarked) [GSK1379708], the “%Inh” value stood at 24%.

`FC(F)(F)c1cc(Br)cc(Nc2nccc(-c3cnn4ncccc34)n2)c1` [GW810578]: the “%Inh” value worked out at 0%.

Take `Cc1ccn2nc(-c3ccc(F)cc3)c(-c3ccncc3)c2c1.Cl` [GW457859]: the “%Inh” value is 23%.

As for `C[C@@H](Oc1cc(-n2cnc3cc(-c4cnn(C)c4)ccc32)sc1C(N)=O)c1ccccc1Cl` [GSK580432], the “%Inh” value amounted to 100%.

For the compound `Cn1ccc2ncnc(Oc3ccc(NC(=O)Nc4cncc(C(F)(F)F)c4)c(Cl)c3)c21`, the “%Inh” value is 0%.

`CS(=O)(=O)Nc1ccc(-c2ccnc3[nH]ccc23)cc1` [GSK993273]: the “%Inh” value is given as 98.6%.

For `O=C(Nc1n[nH]c2cc(-c3ccco3)ccc12)C1CC1` [SB-737447], the “%Inh” value is 81%.

Regarding `OCCn1cc(-c2cnc3nnn(Cc4ccc5ncccc5c4)c3n2)cn1`, the “%Inh” value was 0%.

Consider `Cc1ccc(Nc2ccnc(Nc3ccc4c(c3)CS(=O)(=O)C4)n2)cc1O.Cl` [GW579362], for which the “%Inh” value was 99.8%.

With `Cn1ccc2ncnc(Oc3ccc(NC(=O)Nc4cccc(C(F)(F)F)c4)c(F)c3)c21`, the “%Inh” value is reported as 0%.

Regarding `CCOC(=O)N1CCC(n2cnc(-c3ccc(F)cc3)c2-c2ccnc(N)n2)CC1` [SB-219952], the “%Inh” value came out at 51%.

Regarding `CCn1c(-c2nonc2N)nc2cncc(Br)c21` [SB-738004], the “%Inh” value is 19%.

With `Cl.c1ccc(Oc2ccc(Nc3ccnc4cc(-c5ccc(CN6CCNCC6)o5)ccc34)cc2)nc1` [GW567142], the “%Inh” value amounted to 0%.

Turning to `COc1cccc(C2=C(Nc3cccc(Cl)c3)C(=O)NC2=O)c1` [SB-341556], the “%Inh” value is 41%.

As to `CS(=O)c1ccc(-c2coc3ccc(-c4n[nH]c(=O)o4)cc23)cc1` (centres unmarked), the “%Inh” value worked out at 15%.

As to `COC(=O)Nc1nc2cc(Oc3ccc(NC(=O)Nc4cc(C(F)(F)F)ccc4Cl)cc3)ccc2[nH]1.Cl` [GW697465], the “%Inh” value worked out at 0%.

On to `Cn1cc(-c2cccc3c(N)c(C(N)=O)nnc23)cn1`, for which the “%Inh” value is given as 36%.

As to `C[C@@H]1CCN(C(=O)N2CCCC2)C[C@@H]1N(C)c1ncnc2[nH]ccc12`, the “%Inh” value worked out at 0%.

With `Cc1ccc2c(-c3ccnc(Nc4ccc(C(F)(F)F)cc4)n3)cnn2n1` [GW819776], the “%Inh” value is reported as 17%.

With `C[C@@H](Oc1cc(-n2cnc3cc(-c4ccncc4)ccc32)sc1C(N)=O)c1ccccc1Cl` [GSK479719], the “%Inh” value was 94.1%.

In the case of `CCNCC(Cc1ccccc1)NC(=O)c1cc(Br)c(-c2ccnc3[nH]ccc23)s1.Cl.Cl` (centres unmarked) [GSK1383280], the “%Inh” value came to 61%.

Turning to `Cc1nnc(-c2ccc3occ(-c4ccc(S(C)=O)cc4)c3n2)o1` (centres unmarked), the “%Inh” value is 0%.

For the compound `COc1cc2nccc(Nc3ccc(Oc4ccccc4)cc3)c2cc1OC.Cl` [GI261656], the “%Inh” value was found to be 11%.

For `COc1cccc(OC)c1C(=O)Nc1cccc(-c2nn3ccccc3c2-c2ccnc(Nc3cccc(F)c3)n2)c1` [GSK361065], the “%Inh” value was found to be 43%.

Take `COc1cc(Nc2nccc(N3CCC(NC(=O)c4cccc(C#N)c4)C3)n2)cc(OC)c1OC` (centres unmarked) [GSK1379751]: the “%Inh” value worked out at 90.2%.

With `O=C(Nc1cccc(C(F)(F)F)c1)c1cccc(Oc2ccc3nccn3n2)c1`, the “%Inh” value was 0%.

`CC(C)c1nc(-c2cccc(NS(=O)(=O)c3ccccc3)c2)c(-c2ccnc(Nc3ccc4c(c3)CN(C)CC4)n2)s1` [GSK1649598]: the “%Inh” value is on record as 18%.

Turning to `CN1CCN(CCCNc2nccc(-c3c(-c4ccc(F)cc4)nn4cc(C(N)=O)ccc34)n2)CC1` [GW622475], the “%Inh” value was found to be 46%.

In the case of `CC(=O)c1c(-c2ccncc2)[nH]c(-c2ccncc2)c1C` [GW493036], the “%Inh” value worked out at 17%.

On to `COC(=O)c1cccc(NC(=O)NC2CCN(c3ccnc(NCc4ccc(F)cc4)n3)CC2)c1` [GSK1379860], for which the “%Inh” value stood at 22%.
